Measured values published in the supplement of paper PMC10105736.
Values without a mark were called inactive.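 How the source made its calls: active = MAPPIT score above the 99th percentile of random reference set scores in the same batch; inactive = at or below it.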

Assays:
Experiment in all cases: MAPPIT interaction score (arbitrary units); higher = stronger binary interaction signal, active = hit call of the paper
Tgi = conditions: MAPPIT configuration: N-N; pair source set: Lit-BM-16
yki = conditions: MAPPIT configuration: N-N; pair source set: Lit-BM-16
Tim17b2 = conditions: MAPPIT configuration: N-C
Tm1 = conditions: MAPPIT configuration: N-N; pair source set: Curagen_high_conf
Tom20 = conditions: MAPPIT configuration: N-N; pair source set: DPIM
Traf-like = conditions: MAPPIT configuration: N-N; pair source set: Curagen_low_conf
Trxr1 = conditions: MAPPIT configuration: N-N; pair source set: Finley_Y2H
Tsp74F = conditions: MAPPIT configuration: N-C; pair source set: screen_3
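Further: HEK293T cells with Epo stimulation, STAT-responsive firefly luciferase reporter, fold induction versus unstimulated cells divided by the larger fold induction of two negative controls lacking either bait or prey.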

B1: sd (protein)
chain: MKNITSSSTCSTGLLQLQNNLSCSELEVAEKTEQQAVGPGTIPSPWTPVNAGPPGALGSADTNGSMVDSKNLDVGDMSDDEKDLSSADAEGVWSPDIEQSFQEALSIYPPCGRRKIILSDEGKMYGRNELIARYIKLRTGKTRTRKQVSSHIQVLARRKLREIQAKIKVQFWQPGLQPSTSQDFYDYSIKPFPQPPYPAGKTSTAVSGDETGIPPSQLPWEGRAIATHKFRLLEFTAFMEIQRDEIYHRHLFVQLGGKPSFSDPLLETVDIRQIFDKFPEKSGGLKDLYEKGPQNAFYLVKCWADLNTDLTTGSETGDFYGVTSQYESNENVVLVCSTIVCSFGKQVVEKVESEYSRLENNRYVYRIQRSPMCEYMINFIQKLKNLPERYMMNSVLENFTILQVMRARETQETLLCIAYVFEVAAQNSGTTHHIYRLIKE
MAPPIT interaction score (Tgi): 0.163 | MAPPIT interaction score (yki): 0.822

B2: CG3792 (protein)
chain: MTDLIRQGALFLMSEKCYDNYFLYHNFLDVPCFKALLSKGLGLAIIAGSVLVKVPQVLKILNSKSGEGINIVGVVLDLLAISFHLSYNFMHGYPFSAWGDSTFLAIQTVTIAVLVLFFNGRKAQSGLFLVGYVVLMYVLNSGLTPMSVLFTIQSCNIPILLVGKLSQAYTNYQAGSTGQLSAATVIMMFAGSVARIFTSIQETGDFMIILTFIASTFANSVILGQLIYYWNKPAGVKVKDSKAKKPKTKKDD
MAPPIT interaction score (Tim17b2; pair source set: screen_3): -0.183

B3: meigo (protein)
chain: MNLPERSRFVIYAVGIFVCYFLYGIVQEKLTRGRYGEEVQTDGSVGERFTYALALVWVQCLCNYVFAKVLLTIRPQKEDTTNAGSYVACSLTYLLAMVSTNMAMRWVPYPTAVVGKSAKPIPVMILGVLIGRKSYSWTRYACVLTIVLGVILFMYKEGKVSNLPAETTLLGEVLLFLSLSMDGLTGAVQERIRAASAPSGQQMMRAMNFWSTLMLGVAMVFTGEAKEFMYFTIRHPEAWTHLSLIAVCGVLGQFFIFLMVASFGPLACSVVTTTRKFFTVLCSVLLFGNVLIARQWLGAVLVFAALFVDMLYGKKAPLATAKKPPVEGKLSEEKKLNS
MAPPIT interaction score (Tim17b2; pair source set: screen_4): -0.125

B4: RpS19b (protein)
chain: MPGVTVKEIDQHVLTKNMAAFLKKSGKIFVPEQAVYMKTGKFKETAPTDDDWFYTRCASIMRHLYLRSPAGVGAFTKVYSGRKRNGVRPSKHCRSSDGCIRKALQALEAANMVERHPDGGRKLTPQGQRNLDRIANKIVAKQRERSAPVSMIITT
MAPPIT interaction score (Tm1): 0.314

B5: grk (protein)
chain: MMQIPFTRIFKVIFVLSTIVAVTDCCSSRILLLREHTLKIVQHQHSHMHEHAHELQQQIQETAVELLNRLELQRKQLEASAQEEADQLHPDTDPNPDSGGQLPNADDSIAADPEQDGIILGSSTDTWLASESSTPITDSETVTTPETVTHTGEPPPDPSSSSTPDSTTPSPNDKETEIQMLPCSEAYNTSFCLNGGHCFQHPMVNNTVFHSCLCVNDYDGERCAYKSWNGDYIYSPPTAQRKVRMAHIVFSFPVLLMLSSLYVLFAAVFMLRNVPDYRRKQQQLHLHKQRFFVRC
MAPPIT interaction score (Tom20): 0.109

B6: Mlp84B (protein)
chain: MPSFQPIEAPKCPRCGKSVYAAEERLAGGYVFHKNCFKCGMCNKSLDSTNCTEHERELYCKTCHGRKFGPKGYGFGTGAGTLSMDNGSQFLRENGDVPSVRNGARLEPRAIARAPEGEGCPRCGGYVYAAEQMLARGRSWHKECFKCGTCKKGLDSILCCEAPDKNIYCKGCYAKKFGPKGYGYGQGGGALQSDCYAHDDGAPQIRAAIDVDKIQARPGEGCPRCGGVVYAAEQKLSKGREWHKKCFNCKDCHKTLDSINASDGPDRDVYCRTCYGKKWGPHGYGFACGSGFLQTDGLTEDQISANRPFYNPDTTSIKARDGEGCPRCGGAVFAAEQQLSKGKVWHKKCYNCADCHRPLDSVLACDGPDGDIHCRACYGKLFGPKGFGYGHAPTLVSTSGESTIQFPDGRPLAGPKTSGGCPRCGFAVFAAEQMISKTRIWHKRCFYCSDCRKSLDSTNLNDGPDGDIYCRACYGRNFGPKGVGYGLGAGALTTF
MAPPIT interaction score (Traf-like): -0.422

B7: CG7639 (protein)
chain: MPKSGRDGGASKDSKYDLSKISARVDRVNVSGLLRTHNDYVMRAADGLFKASNFQDLMLEAMSTKSYLHELGIFKDVSVHIDVSRGADASPQGYEVTFKGNEMSRMMGSAGTEIGQNEGSLRTELTIPNILGRGENISLQGSYSSTRANDLQLKFWKPFFHTRFKENRPEMSFSIFRQTDRFDISSFQTTNIGYLVDFSAHTMVGVDLTHSLQYENAIRDVGLLNKSVPFAIRDHCGPKLASLLRYSVVYDNRDGNVFPTRGIYLKSVNEYCGLGGNVAYTSSTAHGELNVPLFAGLVAQFCARVGVVKETKNTTQLPISSLFYCGGPLTLRGFKFGGAGPVVESTPIGAQSFWCTGAHLWAPLPFAGVFKNLASHFRMHFFYNIGNNNSFSTENMRSAFGMGLAVKLAERARIELNYCVPVRHQDTDRILNGFQFGIGYEFV
MAPPIT interaction score (Trxr1): -0.0261

B8: Surf4 (protein)
chain: MSIPNEYIAKTEDVAEQVIKRGKNVLPTVARLCLIATFFEDGLRMYIQWNEQREYMDMSWGCGKFLATVFVLVNLLGQLGGCGMVMARFKVDIAVGLLFFIVVLQTVAYSILWDFQFLLRNFALIGALLLVLAEARIEGRSLFAGVPSMGENKPKNFMQLAGRILLAFMFITLIRFELSVWQVIQDIIGSILMVLVVLGYKTKLSALILVALLTILNLYHNAWWTIPSYKPLRDFLKYDFFQTLSVIGGLLMIVSLGPGGVSMDEHKKKW
MAPPIT interaction score (Tsp74F): -0.232
